Measured values: PubChem BioAssay AID1030 (National Center for Advancing Translational Sciences (NCATS), 2008)
About 16,000 (7.3%) of roughly 220,000 compounds were called active. Roughly 25% stayed inconclusive and do not appear here. The call rests on the fitted dose curve; in most records, active means well fitted inhibition curve with a large enough effect (not every such curve was filed as active); inconclusive means small, poorly fitted or top-dose-only effect, or another doubt; inactive means no such curve, though single readings can be large or run the other way. The entries come from a sample that favours actives as a whole.

Target: Aldehyde dehydrogenase 1A1 (Homo sapiens) (UniProt P00352)
Assay: qHTS Assay for Inhibitors of Aldehyde Dehydrogenase 1 (ALDH1A1)
Details: Purified ALDH1A1, NADH fluorescence, propionaldehyde substrate; series mostly up to 75.3 µM
Potency means the concentration at half of the fitted maximal effect.

Chain of Aldehyde dehydrogenase 1A1 (Homo sapiens) (P00352 whole entry, looked up): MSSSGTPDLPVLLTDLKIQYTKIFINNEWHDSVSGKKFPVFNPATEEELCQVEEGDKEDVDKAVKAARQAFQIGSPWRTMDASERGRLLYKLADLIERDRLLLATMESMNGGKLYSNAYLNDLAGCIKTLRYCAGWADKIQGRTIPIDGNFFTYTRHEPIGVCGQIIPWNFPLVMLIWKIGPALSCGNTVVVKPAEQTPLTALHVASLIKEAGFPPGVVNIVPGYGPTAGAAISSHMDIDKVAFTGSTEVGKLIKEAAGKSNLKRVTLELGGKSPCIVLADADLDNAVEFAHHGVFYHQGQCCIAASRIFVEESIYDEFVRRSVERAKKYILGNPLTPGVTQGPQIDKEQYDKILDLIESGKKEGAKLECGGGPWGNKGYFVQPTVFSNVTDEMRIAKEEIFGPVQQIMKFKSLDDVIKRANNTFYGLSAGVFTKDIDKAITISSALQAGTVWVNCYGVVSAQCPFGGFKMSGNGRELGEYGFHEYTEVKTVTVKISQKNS

Potency, active:
O=C1/C(=C\c2cccnc2)CN(Cc2ccccc2)C/C1=C\c1cccnc1 7.94 µM, O=S(=O)(NCC1CCCO1)c1cnc(Cl)c(Cl)c1 (configuration not stated) 3.55 µM, O=C(COC(=O)c1cnc(Cl)c(Cl)c1)NCc1ccco1 20 µM, CCC1=C/C(=C\c2ccc3c(c2)OCO3)C(=O)S1 28.2 µM, Cc1ccc(Nc2nc(CSc3nnnn3-c3ccccc3)cc(=O)[nH]2)cc1 22.4 µM, O=C(Oc1ccc([N+](=O)[O-])cc1)c1ccc(Cl)c(S(=O)(=O)N2CCCCC2)c1 12.6 µM, CCCCOc1ccc(C(=O)N/C(=C/C=C/c2ccccc2)C(=O)N2CCOCC2)cc1 25.1 µM, COc1cc(/C=N/NC(=O)c2ccccc2)ccc1OS(=O)(=O)c1ccccc1 14.1 µM, CCn1c(CNc2ccc(OC)cc2)nnc1SCC(=O)c1ccc(OC)cc1 0.199 µM, Cc1nnnn1/C(=C\c1ccccc1)C(=O)OCC(=O)N1CC2(C)CC1CC(C)(C)C2 (configuration not stated) 4.47 µM, CC1(C)CC(=O)C(N=Nc2c(F)cccc2F)=C(O)C1 12.6 µM, COC(=O)c1ccc2c(=O)n(CC3CCCO3)c(=S)[nH]c2c1 (configuration not stated) 1.78 µM, NC(=O)c1ccc(NC(=O)COC(=O)C(Cc2ccccc2)NC(=O)c2ccccc2)cc1 (configuration not stated) 0.891 µM, O=[N+]([O-])c1ccccc1/C=N/n1c(COc2ccccc2)n[nH]c1=S 15.8 µM, O=C(O)/C=C/C(=O)NNc1ccc([N+](=O)[O-])cc1 14.1 µM

Potency, inactive:
Cc1cc(C)n2nc(SCC(N)=O)nc2n1, CCCCn1c(N)c(N2CCOCC2)c(=O)n(CC(=O)NCCc2ccccc2)c1=O, Cc1cccc(C)c1OCC(O)CN1CCCCC1 (configuration not stated), CN(C)/N=C/c1cc(Cl)cc([N+](=O)[O-])c1O, CN=C1C=C/C(=N/N=c2\ccn(O)cc2C)C=C1C, CCOC(=O)C1=C(CC)OC(N)=C(C#N)C1c1ccc(F)cc1F (configuration not stated), O=C(Nc1ccc(CSc2ccccc2)cc1)c1ccc(CN2CCOCC2)cc1, O=C(NCC1CCC(C(=O)O)CC1)OCc1ccccc1 (configuration not stated), COC(=O)c1nc(NC(=O)c2ccc(C(C)(C)C)cc2)n[nH]1, Cc1ccc(S(=O)(=O)N2CCOCC2)cc1NC(=O)CSc1nnc(N)s1, O=S1(=O)CCN2C(=N1)SC1=C2CCN(Cc2ccccc2)C1, CC(C)(C)n1nnnc1C(c1cccs1)N(Cc1cccnc1)CC1CCCO1 (configuration not stated), O=C(Cn1c(N2CCN(C/C=C/c3ccccc3)CC2)nc2ccccc21)c1ccccc1, NC(=O)COC(=O)c1sc2cc(F)ccc2c1Cl, N#Cc1c(N)nc2c(c1N)CC(C(F)(F)F)O2 (configuration not stated), CC(=O)NCCc1nc2cc(NC(=O)c3ccccc3)ccc2n1C, CN(C)S(=O)(=O)c1cccc(C(=O)Nc2cccnc2)c1, Cc1cc(C)nc(/N=C2\NC(=O)CC(C(=O)O)N2c2ccc(Cl)cc2Cl)n1 (configuration not stated), CC(=O)Nc1ccc(NC(=O)COc2ncnc3ccccc23)cc1, COc1ccc2c(c1)CCC/C2=N\OC(=O)c1ccccc1F, CCOc1ccc(/C=N/Nc2nncc(-c3ccccc3)n2)cc1OC, COc1cccc(CNC(=O)CCN2C(=S)NC(C)(C)CC2C)c1 (configuration not stated), CCSc1ccccc1C(=O)Nc1ccc2c(c1)OCO2, Cc1cc(C)cc(NC(=O)COC(=O)c2cc(C)oc2C)c1, O=C1C=C(c2ccccc2)CCC1, CN(C)S(=O)(=O)c1ccc(NC(=O)COC(=O)c2n[nH]c3ccccc23)cc1, COc1ccc(S(=O)(=O)N2CCCCCC2)cc1C(=O)OCC(=O)Nc1cc(C)on1, CC[C@H](C)[C@@H](C(=O)N1CCNCC1)n1cc([C@@H](N)Cc2ccc(O)cc2)nn1, COc1ccc(NS(=O)(=O)c2ccc(NC(C)=O)cc2)cc1OC, CCN(C(=O)Cc1nc(N)n[nH]1)C1(C(=O)Nc2ccccc2)CCCCC1, CN(C)c1nc(N)nc(CSc2ccccn2)n1, CC(C)=C1C2CCC1C1C(=O)N(NC(=O)c3ccco3)C(=O)C21 (configuration not stated), CCOCCCNCc1ccc(OCc2ccc(F)cc2)c(OC)c1, Cc1cc(C)c(NC(=O)c2oc3ccccc3c2COc2ccccc2)c(C)c1, Cc1ccc(C)c(OCC(=O)N2CCN(C(=O)c3ccco3)CC2)c1, O=C(c1ccc(Cl)cc1)c1ccc(OCC(O)CN2CCCCC2)cc1 (configuration not stated), N#Cc1cnn2cc(CCN3CCOCC3)c(-c3ccc(F)cc3)nc12, Cn1c(=O)cc(OCC(=O)N2CCN(c3ccccc3F)CC2)c2ccccc21, CCn1c(CNC(=O)c2ccco2)nnc1SCC(=O)Nc1cccc(F)c1, CCc1ccc(NC(=O)N2CCN(c3ccccc3)CC2)cc1, Nc1nonc1C(=O)NCCc1ccccc1, CC(OC(=O)CCc1nc(=O)c2ccccc2n1C)C(=O)NCc1ccc2c(c1)OCO2 (configuration not stated), Cc1ccc(C)c(NC(=O)CCC(=O)NNC(=O)c2cccs2)c1, Cc1nnc(SCC(=O)N2CCOCC2)[nH]c1=O, Cn1c(=O)c2c(nc(NCCc3ccccc3)n2Cc2ccccc2)n(C)c1=O, Oc1ccccc1N1CCN(C(=S)NCc2ccccc2)CC1, Cn1c(=O)c2cc(S(=O)(=O)NCCC(=O)Nc3ccc(F)cc3F)ccc2n(C)c1=O, CCOC(=O)C1CCCN(C(=O)COc2ccc(N(C)S(=O)(=O)c3ccc(C)cc3)cc2)C1 (configuration not stated), O=C(COC(=O)c1ccc(O)cc1)Nc1nccs1, COc1ccc(CC(=O)NCc2nnc(SCC(=O)Nc3ncc(C)s3)n2C)cc1, CCn1c(COc2ccc(OC)cc2)nnc1SCC(=O)Nc1cc(OC)ccc1OC, O=c1oc(/C=C/c2ccccc2)nc2ccccc12
